# Where a name gives a salt, the structure may show the parent alone.
# Test system: Danio rerio larvae (5 dpf)
# Assay: startle response to 20-s acoustic pulses, difference vs DMSO (percentage points (treated minus DMSO)); higher = more of the behaviour than the DMSO vehicle control
# Conditions: 10 µM; exposure time: 3 h pre-incubation + 3 h imaging
# Protocol: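 5-dpf wild-type zebrafish larvae were imaged in 96-well plates. They were treated with 190 Tocris FDA-approved drugs at 10 µM (1 µl/ml DMSO) for 3 h before and 3 h during imaging at 28.5 °C, 48 larvae per drug. Automated image analysis gave % time moving and optomotor responses. Values are drug group mean minus DMSO vehicle mean (n=844), in percentage points, for 10 behaviours.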
row,Structure (SMILES),startle response to 20-s acoustic pulses
1,CC(C)(C(=O)O)c1ccc(C(O)CCCN2CCC(C(O)(c3ccccc3)c3ccccc3)CC2)cc1 (stereo not given) [Fexofenadine hydrochloride],4
2,COc1ccccc1OCC(O)CN1CCN(CC(=O)Nc2c(C)cccc2C)CC1 (stereo not given) [Ranolazine dihydrochloride],2.42
3,Cn1cnc([N+](=O)[O-])c1Sc1ncnc2[nH]cnc12 [Azathioprine],-1.29
4,CC(C)COCC(CN(Cc1ccccc1)c1ccccc1)N1CCCC1 (stereo not given) [Bepridil hydrochloride],-5.17
5,CN(C)CCC[C@@]1(c2ccc(F)cc2)OCc2cc(C#N)ccc21 [Escitalopram oxalate],-6.28
6,CC(=O)NC[C@H]1CN(c2ccc(N3CCOCC3)c(F)c2)C(=O)O1 [Linezolid],2.02
7,O=C(NCC1CCCCN1)c1cc(OCC(F)(F)F)ccc1OCC(F)(F)F (stereo not given) [Flecainide acetate],1.77
8,COc1ccc([C@@H]2Sc3ccccc3N(CCN(C)C)C(=O)[C@@H]2OC(C)=O)cc1 [Diltiazem hydrochloride],0.061
9,CCOC(=O)N1CCC(=C2c3ccc(Cl)cc3CCc3cccnc32)CC1 [Loratidine],14.8
10,CC(C)c1nc(N(C)S(C)(=O)=O)nc(-c2ccc(F)cc2)c1/C=C/[C@@H](O)C[C@@H](O)CC(=O)O [Rosuvastatin calcium],-3.11
11,CCc1ccc(CCOc2ccc(CC3SC(=O)NC3=O)cc2)nc1 (stereo not given) [Pioglitazone hydrochloride],-3.21
12,CCC(=O)O[C@]1(C(=O)SCF)[C@H](C)C[C@H]2[C@@H]3C[C@H](F)C4=CC(=O)C=C[C@]4(C)[C@@]3(F)[C@@H](O)C[C@@]21C [Fluticasone propionate],-3.1
13,COc1ccc(Cl)cc1C(=O)NCCc1ccc(S(=O)(=O)NC(=O)NC2CCCCC2)cc1 [Glibenclamide],6.49
14,Cc1ccc(O)c([C@H](CCN(C(C)C)C(C)C)c2ccccc2)c1 [Tolterodine L-tartrate],-5.76
15,OCCOCCN1CCN(C2=Nc3ccccc3Sc3ccccc32)CC1 [Quetiapine hemifumarate],-1.65
16,C[C@@H]1C[C@H]2[C@@H]3CCC4=CC(=O)C=C[C@]4(C)[C@@]3(F)[C@@H](O)C[C@]2(C)[C@@]1(O)C(=O)CO [Dexamethasone],-1.79
17,COc1cc2nccc(Oc3ccc(NC(=O)C4(C(=O)Nc5ccc(F)cc5)CC4)cc3)c2cc1OC,-5.31
18,Cc1nc(Nc2ncc(C(=O)Nc3c(C)cccc3Cl)s2)cc(N2CCN(CCO)CC2)n1 [Dasatinib],0.79
19,Cc1nc(-c2ccc(OCC(C)C)c(C#N)c2)sc1C(=O)O [Febuxostat],2.71
20,O=c1[nH]c(=O)n([C@H]2C[C@H](O)[C@@H](CO)O2)cc1C(F)(F)F [Trifluorothymidine],1.37

row,Structure (SMILES),startle response to 20-s acoustic pulses
1,Nc1nc(Cl)nc2c1ncn2[C@@H]1O[C@H](CO)[C@@H](O)[C@@H]1F [Clofarabine],5.05
2,COc1c(C)c2c(c(O)c1C/C=C(\C)CCC(=O)OCCN1CCOCC1)C(=O)OC2 [Mycophenolate mofetil],3.73
3,CC(C)(C(=O)c1cccnc1)c1cccnc1 [Metyrapone],3.51
4,Clc1ccccc1C(c1ccccc1)(c1ccccc1)n1ccnc1 [Clotrimazole],4.06
5,CN1CC(=O)N2[C@H](c3ccc4c(c3)OCO4)c3[nH]c4ccccc4c3C[C@@H]2C1=O [Tadalafil],7.96
6,CCc1nc(N)nc(N)c1-c1ccc(Cl)cc1 [Pyrimethamine],1.7
7,CCCCc1nc(Cl)c(CO)n1Cc1ccc(-c2ccccc2-c2nnn[nH]2)cc1 [Losartan potassium],-0.252
8,CNC(=O)c1cc(Oc2ccc(NC(=O)Nc3ccc(Cl)c(C(F)(F)F)c3)cc2)ccn1 [Sorafenib],-4.57
9,CN(C)CCc1c[nH]c2ccc(Cn3cncn3)cc12 [Rizatriptan benzoate],4.29
10,COc1ccc(C[C@@H](C)NC[C@H](O)c2ccc(O)c(NC=O)c2)cc1 [Arformoterol tartrate],-9.44
11,CCCN(CCC)S(=O)(=O)c1ccc(C(=O)O)cc1 [Probenecid],1.66
12,N#Cc1ccc2[nH]cc(CCCCN3CCN(c4ccc5oc(C(N)=O)cc5c4)CC3)c2c1 [Vilazodone hydrochloride],-6.5
13,Clc1ccc(COC(Cn2ccnc2)c2ccc(Cl)cc2Cl)c(Cl)c1 (stereo not given) [Miconazole nitrate],4.56
14,Nc1ccn([C@@H]2O[C@H](CO)[C@@H](O)C2(F)F)c(=O)n1 [Gemcitabine hydrochloride],3.92
15,CNCc1ccc(-c2[nH]c3cc(F)cc4c3c2CCNC4=O)cc1 [Rucaparib camsylate],-4.08
16,CCCCCCCN(CC)CCCC(O)c1ccc(NS(C)(=O)=O)cc1 (stereo not given) [Ibutilide hemifumarate],-3.17
17,CCOC(=O)[C@H](CCc1ccccc1)N[C@H]1CCc2ccccc2N(CC(=O)O)C1=O [Benazepril hydrochloride],-1.74
18,CCCc1nc2c(C)cc(-c3nc4ccccc4n3C)cc2n1Cc1ccc(-c2ccccc2C(=O)O)cc1 [Telmisartan],3.69
19,N#C[C@@H]1C[C@@H]2C[C@@H]2N1C(=O)[C@@H](N)C12CC3CC(CC(O)(C3)C1)C2 [Saxagliptin hydrochloride],4.85
20,CCC(C)(C)C(=O)O[C@H]1C[C@@H](C)C=C2C=C[C@H](C)[C@H](CC[C@@H]3C[C@@H](O)CC(=O)O3)[C@H]21 [Simvastatin],3.9

# Source: the supplement of paper PMC9023506
